High-throughput results (PubChem)
An excerpt weighted towards active compounds, which were near 0.85% of everything screened.
Coupling enz – qHTS Assay for Inhibitors of Fructose-1,6-bisphosphate Aldolase from Giardia Lamblia: Coupling assay counterscreen; coupling enzyme system counterscreen, AmpLite Red fluorescence; activity change, negative = inhibition, % at 58.2 µM, hits read low; 290,000 tested, 0.67% active; AID 2472, 2010; in the data active means activity change below about -30%
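Final compound at 57.5 uM, incubated 10 min at RT with coupling enzyme reagent (glyceraldehyde-3-phosphate), then 20 min with substrate and AmpLite Red detection. Fluorescence read at 525/598 nm; tests interference with the coupling assay, not aldolase inhibition.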
B2AR arrestin – qHTS assay of beta-arrestin-biased ligands of beta2-adrenergic receptor; Beta-2 adrenergic receptor (Homo sapiens), P07550; beta-arrestin recruitment to beta2AR, cell-based reporter; Potency, µM (titrated, usually from 46.1 µM), for inactives: at the top dose activation, hits mostly activators; AID 492947, 2010; 330,000 tested, 0.02% active;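 further: potency means the concentration at half of the fitted maximal effect; 0% = DMSO controls and full agonism = EC100 isoproterenol or metaproterenol; nearly all actives have a fitted effect of over 65% in size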
Target sequence (P07550 whole entry, looked up): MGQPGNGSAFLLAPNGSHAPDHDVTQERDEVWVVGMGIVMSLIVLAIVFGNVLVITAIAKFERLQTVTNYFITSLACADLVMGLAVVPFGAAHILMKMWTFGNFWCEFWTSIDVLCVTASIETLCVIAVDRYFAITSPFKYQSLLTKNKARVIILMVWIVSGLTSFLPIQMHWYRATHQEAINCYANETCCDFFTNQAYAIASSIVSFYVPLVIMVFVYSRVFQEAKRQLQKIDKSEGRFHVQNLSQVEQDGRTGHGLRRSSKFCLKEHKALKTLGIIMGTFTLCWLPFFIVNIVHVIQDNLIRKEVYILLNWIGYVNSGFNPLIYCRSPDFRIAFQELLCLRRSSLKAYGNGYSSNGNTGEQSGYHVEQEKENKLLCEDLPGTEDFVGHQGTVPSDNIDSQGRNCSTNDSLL
GAA glycogen – qHTS Assay for Inhibitors and Activators of Human alpha-Glucosidase Cleavage of Glycogen | 300,000 tested, 0.38% active | Potency, µM (highest dose often 76.4 µM), for the others: at the top dose activity change, negative = inhibition, hits mostly inhibitors | Lysosomal alpha-glucosidase (Homo sapiens), P10253 | recombinant GAA, glycogen substrate, Amplex Red glucose oxidase fluorescence;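 further: potency means the concentration at half of the fitted maximal effect; 0% = full enzyme reaction and -100% = no-enzyme basal signal; the screen sought inhibitors and activators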
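Recombinant human enzyme (4 nM); glycogen substrate; 37 C, 40 min, pH 5.0. Readout: coupled glucose oxidase/Amplex Red fluorescence.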
GAA spleen mod – qHTS Assay for Inhibitors and Activators of Human alpha-Glucosidase From Spleen Homogenate; Lysosomal alpha-glucosidase (Homo sapiens), P10253; human spleen homogenate, 4-MU-alpha-glucoside fluorescence; Potency, µM (titrated, usually from 79.9 µM), inactives show at the highest dose activity change, negative = inhibition, hits mostly inhibitors; 240,000 tested, 0.006% active; AID 2112, 2009;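 further: potency means the concentration at half of the fitted maximal effect; 0% = enzyme with vehicle and -100% = no enzyme basal signal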
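Human spleen homogenate (1 ug) incubated with compounds and 1 mM 4-methylumbelliferyl-alpha-D-glucopyranoside in pH 5.0 citrate/phosphate buffer, 37 C, 40 min. Stopped at pH 10; 4-MU fluorescence (Ex 365/Em 440 nm); AC50 by Hill fit.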
GAA inh – qHTS Assay for Inhibitors of Human alpha-Glucosidase as a Potential Chaperone Treatment of Pompe Disease | Lysosomal alpha-glucosidase (Homo sapiens), P10253 | purified human GAA, 4-MU-alpha-glucoside fluorescence | Potency, µM (top dose mostly 76.9 µM), for the others: top-dose activity change, negative = inhibition, usual class: inhibitors | 200,000 tested, 0.005% active | AID 1466, 2008;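 further: potency means the concentration at half of the fitted maximal effect; plate controls were uninhibited enzyme wells for no effect and no-enzyme background for full effect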
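Fluorescence at Ex 365/Em 440 nm from 4-methylumbelliferone reported enzyme activity after 20 min at room temperature. Reactions used 4 nM enzyme and 400 uM substrate at pH 5.0; curves fitted with the Hill equation.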
* marks the source's active call; other numbers are inactive results; u = inconclusive; x = not tested or not shown; ! = not active in a repeat; [ ] = dose if it differs, or a comment. Unless noted, the call rests on the fitted dose curve; in most records, active means well fitted curve in the direction sought with a large enough effect; inconclusive means small, poorly fitted or top-dose-only effect, or another doubt; inactive means no such curve, though single readings can be large; an effect the other way counts as inactive or inconclusive. Unless noted, on the % scale 0 is the no-effect control and ±100 the full control effect.

SMILES	Coupling enz	B2AR arrestin	GAA glycogen	GAA spleen mod	GAA inh
COc1cc2c(cc1OC)C(c1cc(OC)c(O)c(OC)c1)CC(=O)N2 (configuration not stated)	x	x	-29%[76.3 µM]	x	x
CCCCC[C@]12Cc3ccccc3C(O1)C1=C(CC(C)(C)CC1=O)O2	0	0%[9.22 µM]	18%[15.3 µM]	x	x
CCOC(=O)c1c(C)oc2c1c(C=NCC1CCCO1)c(O)c1ccccc12 (configuration not stated)	-9	0%	-8%	-17%	6%
COC1=C(Nc2ccccc2)C(=O)c2ccccc2C1=O	-33*	8%	-8%	-3%	1%
CC(=O)[C@]1(O)Cc2c(O)c3c(c(O)c2[C@@H](O[C@H]2C[C@H](N)[C@H](O)[C@H](C)O2)C1)C(=O)c1c(O)cccc1C3=O	-35*	x	x	-9%	x
CCOC(=O)c1c(C)oc2c1c(C(c1cccnc1)N1CCOCC1)c(O)c1ccccc12 (configuration not stated)	-44*	0%	u	-5%	0%
COc1ccc(/C=C/C2=C[C@]3(C)C[C@]2(C)[C@H](c2ccc(OC)cc2)CC3=O)cc1	5	x	x	-4%	x
CC#CCN1c2ccccc2[C@]23C[C@@H](C(=O)OC)N(S(=O)(=O)c4ccc([N+](=O)[O-])cc4)C2=NC(C(=O)OC)=C(C(=O)OC)[C@H]13	0	x	x	2%[17.4 µM]	x
COc1ccc(/C=N/NC(=O)CCN2CCN(c3ccccc3)CC2)c(OC)c1OC	2	0%	5%	-11%	-2%
COc1ccc2ccccc2c1/C=N/Nc1cccc(C(=O)O)c1	3	-1%	u	x	x
Cc1ccc(NC(=O)c2[nH]cnc2C(=O)NN)cc1	0	0%	20µM*	-5%	u
Oc1ccc(/C=N/N2CCN(C3c4ccccc4-c4ccccc43)CC2)cc1O	8	-1%	10µM*	0%	x
CCn1c2ccccc2c2cc(CN3CCN(Cc4cc(OC)ccc4O)CC3)ccc21	-1	-1%	7.9µM*	-1%	-15%
COc1cc(C=O)c([N+](=O)[O-])cc1OC	-61*	x	x	-3%	x
Cc1ccc(SCC(c2ccccc2)N2CCN(CCc3ccccc3)CCC2=O)cc1 (configuration not stated)	4	x	x	7%	x
N#Cc1c(N)sc(=S)c2c1CCCCC2	-33*	0%	-11%	-6%	8%
CC1=NNC(=O)C1C(c1ccccc1)C1C(=O)NN=C1C (configuration not stated)	-14	0%	13µM*	1%	u
Cc1cc2c(NC(=O)Nc3ccc(F)cc3)cccc2nn1	-31*	0%	-2%	6%	4%
Oc1ccc(/C=N/Nc2ccc(Cl)nn2)c(O)c1O	-38*	-1%	u	x	x
CC1(C)Cc2c(C#N)c(NCC3CCCO3)nc(-c3ccco3)c2CO1 (configuration not stated)	-7	0%	-19%	18%	u
COc1cc(/C=N/NC(=O)c2cccc(C(=O)N/N=C/c3ccc(O)c(OC)c3)n2)ccc1O	4	2%	-20%	x	x
O=C(Cc1csc(N2CCOCC2)n1)N/N=C/c1ccc(O)c(O)c1O	-61*	0%	u	-6%	5%
CC1=C(Nc2ccc(C(=O)O)cc2)C(=O)c2ccccc2C1=O	-12	-1%	7%	x	x
